Some structures have more than one record in an assay (separate samples or runs), and their calls can disagree. Calls of active or inactive are those of the source. How the source made its calls: active means hit-call score of the fitted dose curve at least 0.9, where 1 is the maximum; inactive means score below 0.9.
Assay: BSK_BT_Bcell_Proliferation: Viability Assessment in the BioMAP Diversity Plus: BT Assay for B cell Proliferation (AID 2284227)
Conditions: primary human B cells with PBMC
Procedure: BSK_BT is a cell-based, multiplexed-readout assay that uses B cell and peripheral blood mononuclear cells, a human vascular primary cell co-culture, with measurements taken at 24 hours after chemical dosing in a microplate: 96-well plate.BSK_BT_Bcell_Proliferation is an assay component measured in the BSK_BT assay. It measures protein content, a form of viability reporter, as detected with absorbance signals by Sulforhodamine staining technology.Data from the assay component BSK_BT_Bcell_Proliferation was analyzed at the endpoint, BSK_BT_Bcell_Proliferation, in the positive analysis fitting direction relative to DMSO as the negative control and baseline of activity. Using a type of viability reporter, gain or loss-of-signal activity can be used to understand cellular changes in viability. To generalize the intended target to other relatable targets, this assay endpoint is annotated to the 'cell cycle' intended target family, where the subfamily is 'proliferation'.
The levels of cell surface (or secreted, indicated by the prefix "s") biomarker endpoints were measured by ELISA. Overt cytotoxicity to cells in confluent adherent cultures (all systems other than the BT system) was assessed by measuring total protein levels using sulforhodamine B (SRB) staining in parallel cultures at the time of biomarker measurements, indicated as SRB endpoints. For proliferation assays for adherent cell types, individual cell types are cultured at sub-confluence and relative cell numbers quantified by SRB staining at time points optimized for each system (48 h: 3C and CASM3C systems; 72 h: BT and HDF3CGF systems; 96 h: SAg system). SRB was performed by staining cells with 0.1% SRB after fixation with 10% TCA and reading wells at 560 nm.Viability and proliferation of PBMC (T cells) was quantified by Alamar Blue reduction for the SAg and BT systems. For PBMC viability (referred to as PBMC Cytotoxicity within the assay endpoint names), cells were plated (75,000/well in a 96-well plate) and then chemical samples added for 1 h before addition of activators, SEB and TSST-1 (20 ng/mL final concentration each). Cells were incubated for 90 h. Then, Alamar Blue (20 uL/well) (Invitrogen, Cat DAL1100) was added for 6 h, and the plates were read with a fluorescence microplate reader at 546/580 nm (excitation/emission). For PBMC proliferation, cells were plated and activated as above but incubated for only 16 h prior to addition of Alamar Blue. Plates were read after 6 h.

SMILES | outcome | AC50
OCCC(F)(F)C(F)(F)C(F)(F)C(F)(F)F | inactive | 
O=C(Cl)C(F)(F)C(F)(F)C(F)(F)C(=O)Cl | inactive | 
OC(O)(C(F)C(O)(O)C(F)(F)F)C(F)(F)F |  | 30 µM (active)
O=S(=O)(O)CCC(F)(F)C(F)(F)C(F)(F)C(F)(F)C(F)(F)C(F)(F)F | inactive | 30 µM (active)
Cc1cccc(O)c1C | inactive | 
NCC(F)(F)C(F)(F)C(F)(F)C(F)(F)F | inactive | 
OCc1c[nH]c2ccccc12 |  | 3.97 µM (active)
C[Si](C)(C)C(F)(F)C(F)(F)C(F)(F)F | inactive | 
FC(F)C(F)(F)COCC1CO1 (centres undefined) | inactive | 
FC(F)(F)COC(OCC(F)(F)F)OCC(F)(F)F | inactive | 
FC(F)(F)C(F)(F)C(F)(F)C(F)(F)C(F)(F)C(F)(F)I | inactive | 
FC(F)=C(F)C(F)(F)C(F)(F)C(F)(F)C(F)(F)C(F)(F)C(F)(F)F | inactive | 
S=P(N1CC1)(N1CC1)N1CC1 |  | 8.1 µM (active)

Source: PubChem BioAssay (EPA / NIEHS)
